Several values for one entry are separate records, joined by “and”; a condition that tells them apart may be missing. Identical values can stand only once. Inconclusive results are not listed. Some structures have more than one record in an assay (separate samples or runs), and their calls can disagree. Activity calls are given as the source filed them. Unless noted, calls follow the shape of the full dose curve.
Columns and labels:
[1] = qHTS assay to identify small molecule agonists of the androgen receptor (AR) signaling pathway in the presence of an antagonist - cell viability counter screen (AID 1259379; active = well fitted curve in the direction sought with a large enough effect in the repeat runs; an effect the other way counts as inactive or inconclusive;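 also: MDA-kb2 human breast cancer cells carrying an MMTV luciferase reporter; series mostly up to about 92 µM; nearly all actives have a fitted effect of over 25% in size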)
Outline: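 MDA-kb2 viability measured by CellTiter-Fluor fluorescence in the same wells as the luciferase signal; nilutamide 3.0uM final; 15-point compound titration; 16 hr at 37C.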

[2] = qHTS assay to identify small molecule agonists of the estrogen receptor beta (ER-beta) signaling pathway - cell viability counter screen (AID 1259380; active = well fitted curve in the direction sought with a large enough effect in the repeat runs; an effect the other way counts as inactive or inconclusive; also: nearly all actives have a fitted effect of over 30% in size; also: potency is read from the fitted curve at half-maximal effect)
Outline: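 Measured: luminescence from CellTiter-Glo after 30 min at room temperature, added to wells already read for the LiveBLAzer FRET reporter (2 hr substrate); ER-beta-UAS-bla HEK293T cells had 16 hr compound treatment at 37C, 5% CO2.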

[3] = qHTS assay to identify small molecule antagonists of the estrogen receptor beta (ER-beta) signaling pathway - cell viability counter screen (AID 1259382; active = well fitted curve in the direction sought with a large enough effect in the repeat runs; an effect the other way counts as inactive or inconclusive;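 also: HEK293T cells carrying ER-beta-UAS-bla reporter stimulated with estradiol; series mostly up to about 92 µM; nearly all actives have a fitted effect of over 55% in size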)
Outline: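 Readout: luminescence, CellTiter-Glo, same wells as bla assay. System: ER-beta-UAS-bla GripTite HEK293T, 2% charcoal-stripped FBS. Exposure: compounds plus 1nM 17-beta-estradiol, 16 hr, 37C.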

[4] = biological target: Estrogen receptor (Homo sapiens) (UniProt P03372); experiment: qHTS assay to identify small molecule agonists of the estrogen receptor alpha (ER-alpha) signaling pathway in the presence of an antagonist (AID 1259383); also: nearly all actives have a fitted effect of over 15% in size; also: potency is read from the fitted curve at half-maximal effect
Outline: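 Quantitative HTS confirmation: compounds titrated at 15 concentrations onto estrogen-deprived VM7Luc4E2 cells carrying a four-ERE luciferase construct, with ICI-182,780 present at 10.0nM final. Signal is luminescence after 22hr exposure.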

[5] = qHTS assay to identify small molecule agonists or antagonists of the thyroid stimulating hormone receptor (TSHR) signaling pathway - wild type cell line counter screen (AID 1259384)
Outline: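 Wild-type HEK293 cells were plated 18 h at 37 C/5% CO2, pin-dosed with compound plus Ro20-1724 medium, held 30 min at room temperature, then given cAMP-d2 and anti-cAMP-cryptate; fluorescence was read after 1 h. Fifteen concentrations, triplicate.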

[6] = biological target: Thyrotropin receptor (Homo sapiens) (UniProt P16473); experiment: qHTS assay to identify small molecule antagonists of the thyroid stimulating hormone receptor (TSHR) signaling pathway (AID 1259385); also: nearly all actives have a fitted effect of over 20% in size
Outline: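 TSHR-HEK293 cells were plated and held 18 h at 37C/5% CO2, then given compound plus Ro20-1724 and stimulated with TSH at 1.5 ng/mL final. After 30 min at room temperature, cAMP was detected with cAMP-d2/anti-cAMP-cryptate (1 h) by fluorescence.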

[7] = qHTS assay to identify small molecule agonists of the estrogen receptor alpha (ER-alpha) signaling pathway in the presence of an antagonist - cell viability counter screen (AID 1259386; active = well fitted curve in the direction sought with a large enough effect in the repeat runs; an effect the other way counts as inactive or inconclusive;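 also: series mostly up to about 92 µM; cells exposed to compounds for 22 h at 37 °C before the viability read; nearly all actives have a fitted effect of over 30% in size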)
Outline: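 The test measures whether compounds kill ER-alpha reporter cells (VM7Luc4E2) under antagonist co-treatment (ICI-182,780, 10.0nM). Fluorescence from CellTiter-Fluor is read after a 22hr exposure.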

[8] = biological target: Androgen receptor (Homo sapiens) (UniProt P10275); experiment: qHTS assay to identify small molecule agonists of the androgen receptor (AR) signaling pathway in the presence of an antagonist (AID 1259381); also: nearly all actives have a fitted effect of over 15% in size; also: potency is read from the fitted curve at half-maximal effect
Outline: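 Luminescent ONE-Glo read, 30min at room temperature, follows 16hr compound exposure (15 concentrations) of MDA-kb2 cells at 37C, 0% CO2, with nilutamide added at 3.0uM final.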

[9] = biological target: Progesterone receptor (Homo sapiens) (UniProt P06401); experiment: qHTS assay to identify small molecule agonists of the progesterone receptor (PR) signaling pathway (AID 1346784); also: nearly all actives have a fitted effect of over 30% in size; also: potency is read from the fitted curve at half-maximal effect
Outline: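 Compounds were tested for PR agonism in HEK 293T cells bearing a beta-lactamase gene under UAS control. Treatment lasted 16 hr at 37C; signal came from fluorescence of a FRET substrate.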

[10] = biological target: Progesterone receptor (Homo sapiens) (UniProt P06401); experiment: qHTS assay to identify small molecule antagonists of the progesterone receptor (PR) signaling pathway (AID 1346795; active = well fitted inhibition curve with a large enough effect in the signal ratio in the repeat runs, not every such curve was filed as active; the % refers to the signal ratio; also: potency is read from the fitted curve at half-maximal effect)
Outline: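 In HEK293T cells bearing the PR-UAS-bla reporter, compound effects on promegestone-driven (1 nM) beta-lactamase expression are assessed after 16 hr using a fluorescent FRET substrate incubated 2 hr at room temperature.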
% is scaled to controls: 0 for no effect and ±100 for the full control effect.

Chain of Estrogen receptor (Homo sapiens) (P03372 whole entry, looked up): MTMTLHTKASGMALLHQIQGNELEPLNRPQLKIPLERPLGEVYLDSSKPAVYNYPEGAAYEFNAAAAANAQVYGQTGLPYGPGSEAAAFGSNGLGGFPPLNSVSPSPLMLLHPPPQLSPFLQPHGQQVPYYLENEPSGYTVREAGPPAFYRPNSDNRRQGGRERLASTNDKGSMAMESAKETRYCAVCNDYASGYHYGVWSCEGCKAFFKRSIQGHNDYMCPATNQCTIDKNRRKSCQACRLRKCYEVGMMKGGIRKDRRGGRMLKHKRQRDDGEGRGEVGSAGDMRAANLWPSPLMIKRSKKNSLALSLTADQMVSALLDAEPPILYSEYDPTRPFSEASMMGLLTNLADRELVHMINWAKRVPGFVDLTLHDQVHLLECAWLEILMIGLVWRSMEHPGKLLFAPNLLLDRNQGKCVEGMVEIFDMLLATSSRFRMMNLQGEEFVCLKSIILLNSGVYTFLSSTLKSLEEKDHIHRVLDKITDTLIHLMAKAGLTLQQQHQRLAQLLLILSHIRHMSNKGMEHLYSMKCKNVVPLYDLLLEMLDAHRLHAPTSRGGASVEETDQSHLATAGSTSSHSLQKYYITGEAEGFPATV
Chain of Thyrotropin receptor (Homo sapiens) (P16473 whole entry, looked up): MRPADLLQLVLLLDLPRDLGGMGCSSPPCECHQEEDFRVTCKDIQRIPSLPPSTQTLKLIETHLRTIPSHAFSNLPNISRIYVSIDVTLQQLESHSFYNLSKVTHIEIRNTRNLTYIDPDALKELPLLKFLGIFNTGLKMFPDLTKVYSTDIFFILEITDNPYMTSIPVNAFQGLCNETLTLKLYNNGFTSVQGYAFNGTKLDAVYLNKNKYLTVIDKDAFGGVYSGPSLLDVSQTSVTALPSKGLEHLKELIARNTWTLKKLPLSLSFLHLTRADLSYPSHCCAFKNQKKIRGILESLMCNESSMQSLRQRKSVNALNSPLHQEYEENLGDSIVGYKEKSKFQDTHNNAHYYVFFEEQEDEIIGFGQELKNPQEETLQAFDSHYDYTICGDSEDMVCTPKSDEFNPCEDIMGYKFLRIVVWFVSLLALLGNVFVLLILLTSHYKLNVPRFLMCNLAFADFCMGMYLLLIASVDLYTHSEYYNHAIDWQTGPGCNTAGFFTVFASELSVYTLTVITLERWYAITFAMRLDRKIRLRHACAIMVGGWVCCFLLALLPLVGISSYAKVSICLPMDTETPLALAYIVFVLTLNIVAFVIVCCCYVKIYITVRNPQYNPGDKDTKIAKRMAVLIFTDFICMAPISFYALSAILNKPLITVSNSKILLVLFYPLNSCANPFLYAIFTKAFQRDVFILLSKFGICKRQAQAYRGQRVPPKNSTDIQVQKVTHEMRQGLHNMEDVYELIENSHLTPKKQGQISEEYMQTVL
Chain of Progesterone receptor (Homo sapiens) (P06401 whole entry, looked up): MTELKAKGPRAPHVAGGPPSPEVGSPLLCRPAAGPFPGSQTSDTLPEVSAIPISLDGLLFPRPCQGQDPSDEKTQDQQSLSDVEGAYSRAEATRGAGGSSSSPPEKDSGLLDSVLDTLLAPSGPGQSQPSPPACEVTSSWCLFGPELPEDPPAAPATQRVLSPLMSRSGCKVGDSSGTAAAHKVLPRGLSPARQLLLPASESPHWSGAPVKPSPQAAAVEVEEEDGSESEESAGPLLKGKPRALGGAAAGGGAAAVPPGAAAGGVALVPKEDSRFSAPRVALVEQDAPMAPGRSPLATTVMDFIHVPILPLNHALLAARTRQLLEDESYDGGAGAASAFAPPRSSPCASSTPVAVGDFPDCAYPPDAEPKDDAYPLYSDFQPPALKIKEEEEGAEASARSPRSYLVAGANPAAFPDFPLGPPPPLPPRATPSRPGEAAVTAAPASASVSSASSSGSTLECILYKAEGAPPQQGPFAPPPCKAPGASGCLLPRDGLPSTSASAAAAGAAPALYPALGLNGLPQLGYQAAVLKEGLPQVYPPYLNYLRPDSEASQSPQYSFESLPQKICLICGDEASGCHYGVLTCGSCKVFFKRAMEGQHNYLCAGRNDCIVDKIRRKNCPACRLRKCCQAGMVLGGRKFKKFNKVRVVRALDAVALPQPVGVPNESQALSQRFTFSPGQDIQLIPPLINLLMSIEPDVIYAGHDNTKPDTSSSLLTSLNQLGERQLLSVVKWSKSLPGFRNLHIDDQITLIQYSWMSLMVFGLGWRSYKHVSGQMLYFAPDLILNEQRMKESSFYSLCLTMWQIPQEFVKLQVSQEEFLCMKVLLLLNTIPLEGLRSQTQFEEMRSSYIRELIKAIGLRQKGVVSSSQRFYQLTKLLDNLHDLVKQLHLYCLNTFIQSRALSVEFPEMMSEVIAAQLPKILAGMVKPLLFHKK
Chain of Androgen receptor (Homo sapiens) (P10275 whole entry, looked up): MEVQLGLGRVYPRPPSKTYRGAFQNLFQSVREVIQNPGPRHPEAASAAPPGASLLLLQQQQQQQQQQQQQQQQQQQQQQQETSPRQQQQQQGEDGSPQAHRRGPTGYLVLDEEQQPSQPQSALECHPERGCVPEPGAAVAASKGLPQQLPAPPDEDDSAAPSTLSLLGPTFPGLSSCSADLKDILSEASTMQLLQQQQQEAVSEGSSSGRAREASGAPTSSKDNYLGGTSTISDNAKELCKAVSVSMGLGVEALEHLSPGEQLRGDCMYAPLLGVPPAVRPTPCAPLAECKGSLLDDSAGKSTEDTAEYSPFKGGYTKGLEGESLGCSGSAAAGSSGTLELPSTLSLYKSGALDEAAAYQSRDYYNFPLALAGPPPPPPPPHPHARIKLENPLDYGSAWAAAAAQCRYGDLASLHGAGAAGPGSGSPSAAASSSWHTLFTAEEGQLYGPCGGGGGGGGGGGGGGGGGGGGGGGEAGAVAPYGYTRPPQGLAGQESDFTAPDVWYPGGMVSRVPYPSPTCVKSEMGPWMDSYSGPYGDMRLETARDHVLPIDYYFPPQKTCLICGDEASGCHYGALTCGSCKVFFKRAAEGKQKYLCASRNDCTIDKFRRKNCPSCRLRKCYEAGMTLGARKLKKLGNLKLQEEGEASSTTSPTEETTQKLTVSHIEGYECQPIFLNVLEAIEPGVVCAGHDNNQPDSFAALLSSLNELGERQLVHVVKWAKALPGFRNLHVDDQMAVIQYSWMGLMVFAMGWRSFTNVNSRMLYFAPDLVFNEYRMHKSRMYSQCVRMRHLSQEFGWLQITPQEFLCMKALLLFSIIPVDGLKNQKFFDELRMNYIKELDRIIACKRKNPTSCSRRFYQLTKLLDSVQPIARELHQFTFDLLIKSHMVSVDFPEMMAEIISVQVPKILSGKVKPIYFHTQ

O=C(O)CCCC[C@@H]1SC[C@@H]2NC(=O)N[C@@H]21
inactive: Potency [1] | Potency [2] | Potency [3] | Potency [4] | outcome [5] | Potency [6] | Potency [7]

O=C(O)c1ccccc1C(c1ccc(O)cc1)c1ccc(O)cc1
inactive: Potency [1] | Potency [2] | Potency [8] | Potency [3] | Potency [4] | outcome [5] | Potency [6] | Potency [7] | Potency [9] | Potency [10]

CCCCC(CC)COC(=O)CCCCC(=O)OCC(CC)CCCC (stereo not given)
inactive: Potency [1] | Potency [2] | Potency [3] | Potency [4] | outcome [5] | Potency [6] | Potency [7] | Potency [9] | Potency [10]

c1ccc2c(c1)ccc1ccccc12
inactive: Potency [1] | Potency [2] | Potency [8] | Potency [3] | Potency [4] | outcome [5] | Potency [6] | Potency [7] | Potency [9] | Potency [10]

COS(C)(=O)=O
inactive: Potency [1] | Potency [2] | Potency [3] | Potency [4] | outcome [5] | Potency [6] | Potency [7]

CN(C)CCCN
inactive: Potency [1] | Potency [2] | Potency [3] | Potency [4] | outcome [5] | Potency [6] | Potency [7] | Potency [9] | Potency [10]

NNc1nncc2ccccc12
active: Potency [2] 21.7 µM | Potency [10] 61.1 µM
inactive: Potency [1] | activity change, negative = cytotoxicity [2] -0.605% [at 19 µM] | Potency [3] | outcome [5] | Potency [6] | activity change, negative = cytotoxicity [7] -0.882% [at 19 µM] | Potency [9] | activity change, negative = inhibition [10] 9.77% [at 18.9 µM]

COc1ccc(NC(C)=O)cc1N
inactive: Potency [1] | Potency [2] | Potency [3] | Potency [4] | outcome [5] | Potency [6] | Potency [7] | Potency [9] | Potency [10]

Cc1ccc2oc(=O)ccc2c1
inactive: Potency [1] | Potency [2] | Potency [3] | Potency [4] | outcome [5] | Potency [6] | Potency [7] | Potency [9] | Potency [10]

O=S1(=O)CC=CC1
inactive: Potency [1] | Potency [2] | Potency [3] | Potency [4] | outcome [5] | Potency [6] | Potency [7] | Potency [9] | Potency [10]

O=C(O)c1ccc2c(c1)C(=O)OC2=O
inactive: Potency [1] | Potency [2] | Potency [8] | Potency [3] | Potency [4] | outcome [5] | Potency [6] | Potency [7] | Potency [9] | Potency [10]

Cc1ccc(N(C)C)cc1
inactive: Potency [1] | Potency [2] | Potency [8] | Potency [3] | Potency [4] | outcome [5] | Potency [6] | Potency [7] | Potency [9] | Potency [10]

FC(F)(F)c1ccc(Cl)c(Cl)c1
inactive: Potency [1] | Potency [2] | Potency [8] | Potency [3] | Potency [4] | outcome [5] | Potency [6] | Potency [7] | Potency [9] | Potency [10]

CC1CCC(C(C)C)C(O)C1 (stereo not given)
inactive: Potency [1] | Potency [2] | Potency [8] | Potency [3] | outcome [5] | Potency [6] | Potency [7] | Potency [9] | Potency [10]

CCOC(=O)NNc1nncc2ccccc12
inactive: Potency [1] | Potency [2] | Potency [3] | Potency [4] | outcome [5] | Potency [6] | Potency [7] | Potency [9] | Potency [10]

CC(c1cc2ccccc2s1)N(O)C(N)=O (stereo not given)
inactive: Potency [1] | Potency [2] | Potency [8] | Potency [3] | Potency [4] | Potency [7] | Potency [9] | Potency [10]

CCCCCOC(C)=O
inactive: Potency [1] | Potency [2] | Potency [3] | Potency [4] | outcome [5] | Potency [6] | Potency [7] | Potency [9]

O=C(O)CCCCCCCCCCC(=O)O
inactive: Potency [1] | Potency [2] | Potency [3] | Potency [4] | outcome [5] | Potency [6] | Potency [7] | Potency [9] | Potency [10]

O=S(=O)(O)c1ccc2ccccc2c1
inactive: Potency [1] | Potency [2] | Potency [3] | Potency [4] | outcome [5] | Potency [6] | Potency [7] | Potency [9] | Potency [10]

C[Si](O[Si](C)(C)C)O[Si](C)(C)C
inactive: Potency [1] | Potency [2] | Potency [8] | Potency [3] | outcome [5] | Potency [6] | Potency [7] | Potency [9] | Potency [10]

O=P(OC(CCl)CCl)(OC(CCl)CCl)OC(CCl)CCl
active: Potency [10] 6.82 µM and 7.7 µM
inactive: Potency [1] | Potency [2] | Potency [3] | Potency [4] | outcome [5] | Potency [6] | Potency [7] | Potency [9]

Fc1ccc(Br)cc1
61.8 µM (active) and inactive: Potency [4]
inactive: Potency [1] | Potency [2] | Potency [3] | outcome [5] | Potency [6] | Potency [7] | Potency [9] | Potency [10]

O=C(O)CC(C(=O)O)C(CC(=O)O)C(=O)O (stereo not given)
inactive: Potency [1] | Potency [2] | Potency [3] | Potency [4] | outcome [5] | Potency [6] | Potency [7] | Potency [9] | Potency [10]

c1ccc2scnc2c1
inactive: Potency [1] | Potency [2] | Potency [3] | Potency [4] | outcome [5] | Potency [6] | Potency [7] | Potency [9] | Potency [10]

CC(C)c1ccc(S(=O)(=O)O)cc1
inactive: Potency [1] | Potency [2] | Potency [3] | Potency [4] | outcome [5] | Potency [6] | Potency [7] | Potency [9] | Potency [10]

CC1=C(C)S(=O)(=O)CCS1(=O)=O
inactive: Potency [1] | Potency [2] | Potency [8] | Potency [3] | Potency [4] | Potency [7] | Potency [9] | Potency [10]

Cc1cc(C)c(C)cc1C
inactive: Potency [1] | Potency [2] | Potency [3] | Potency [4] | outcome [5] | Potency [6] | Potency [7] | Potency [9] | Potency [10]

CCc1cccc(C)c1N
inactive: Potency [1] | Potency [2] | Potency [8] | Potency [3] | Potency [4] | outcome [5] | Potency [6] | Potency [7] | Potency [9] | Potency [10]

CC(O)COCC(C)O (stereo not given)
inactive: Potency [1] | Potency [2] | Potency [3] | Potency [4] | outcome [5] | Potency [6] | Potency [7] | Potency [9] | Potency [10]

O=c1[nH]c(=O)n([C@H]2C[C@H](O)[C@@H](CO)O2)cc1Br
inactive: Potency [1] | Potency [2] | Potency [3] | Potency [4] | outcome [5] | Potency [6] | Potency [7] | Potency [9] | Potency [10]

CCCCCCCCCCCCOCCO
inactive: Potency [1] | Potency [2] | Potency [8] | Potency [3] | outcome [5] | Potency [6] | Potency [7] | Potency [9]

OCCOCCOCCO
inactive: Potency [1] | Potency [2] | Potency [8] | Potency [3] | Potency [4] | outcome [5] | Potency [6] | Potency [7] | Potency [9] | Potency [10]

CCC(O)OC(O)CC (stereo not given)
inactive: Potency [1] | Potency [2] | Potency [3] | Potency [4] | outcome [5] | Potency [6] | Potency [7] | Potency [9] | Potency [10]

CC(=O)c1ccccc1
inactive: Potency [1] | Potency [2] | Potency [3] | Potency [4] | outcome [5] | Potency [6] | Potency [7] | Potency [9] | Potency [10]

CC(=O)Nc1ccccc1
inactive: Potency [1] | Potency [2] | Potency [3] | Potency [4] | outcome [5] | Potency [6] | Potency [7] | Potency [9] | Potency [10]

C[C@H]1C[C@@H]2[C@H]([C@@H](O)C[C@@]3(C)[C@H]2CC[C@]3(O)C(=O)CO)[C@@]2(C)C=CC(=O)C=C12
active: Potency [8] 54.5 nM and 59.6 nM | Potency [9] 48.6 µM
inactive: Potency [1] | Potency [2] | Potency [3] | Potency [7]

CCCCCCCC(=O)OC
inactive: Potency [1] | Potency [2] | Potency [3] | Potency [4] | outcome [5] | Potency [6] | Potency [7] | Potency [9] | Potency [10]
